Data on 28 compounds can be found in PubChem BioAssay.

Values without a mark were called inactive. No rule for the calls is given here.

For this assay, the target named is L-lactate dehydrogenase (Plasmodium falciparum (isolate CDC / Honduras)) (UniProt Q27743). Put plainly: PfLDH activity inhibition – cell lysate, 3D7 strain, counter-screen for P. falciparum growth inhibition project (AID 2304).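 Also: 0% = vehicle and 100% = reference inhibitor.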 The following applies: P. falciparum 3D7 crude extract, LDH APAD/NBT absorbance; at 2 µM; hits give high values. A general note: The purpose of a counterscreen is to sort out artefacts and off-target activity.
Chain of L-lactate dehydrogenase (Plasmodium falciparum (isolate CDC / Honduras)) (Q27743 whole entry, looked up): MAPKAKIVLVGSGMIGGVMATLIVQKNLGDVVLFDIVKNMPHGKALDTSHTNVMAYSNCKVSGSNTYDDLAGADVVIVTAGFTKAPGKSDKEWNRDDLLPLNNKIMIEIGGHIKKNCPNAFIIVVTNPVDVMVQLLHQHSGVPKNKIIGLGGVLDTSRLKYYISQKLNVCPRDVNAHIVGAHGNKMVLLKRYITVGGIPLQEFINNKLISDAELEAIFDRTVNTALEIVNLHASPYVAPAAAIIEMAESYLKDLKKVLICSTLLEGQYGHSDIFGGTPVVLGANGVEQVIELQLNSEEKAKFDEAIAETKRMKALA
As usually defined, the inhibition is the change of the read-out against control, counted positive when it falls. As for `COc1ccc(CNc2ccnc3cc(OC)ccc23)cc1`, the inhibition was -7%. In the case of `Cc1cc(O)c(CN2CCN(Cc3cccs3)CC2)cc1C(C)C` it was -2%; in that of `CN(C)CCCNCc1cn(S(=O)(=O)c2ccccc2Cl)c2ccccc12`, -6%; in that of `Cc1cc(N)c2cc(NC(=O)c3ccc4ccccc4c3)ccc2n1`, 1%. The result for `COc1cccc(NC(=O)NC2CCN(c3ccnc(Nc4ccc(F)cc4)n3)C2)c1` (stereo not drawn) reads -2%; that for `COc1ccc(CNc2ncnc3c2[nH]c2ccc(F)cc23)cc1`, -3%; that for `FC(F)(F)c1cnc(Sc2nnc(-c3ccncc3)o2)c(Cl)c1`, 1%. For `COc1cccc(-c2csc(C(=O)NCC3CCN(Cc4ccc(C(C)(C)C)cc4)C3)c2)c1` (stereo not drawn), the inhibition was -2%. On to `COc1cc(OC)nc(C(Sc2ccc(NC(=O)c3cccs3)cc2)c2ccccc2)n1` (stereo not drawn), for which the inhibition was -1%. In the case of `COCCn1ccc2c3c(N)nc(N)nc3ccc21` it was -2%. In the case of `CCCNC(=O)C1Cc2cc(OC)c(OC)cc2C2(N1)C(=O)N(Cc1cccc(OC)c1)c1ccccc12` (stereo not drawn) it was 3%; in that of `O=C(c1ccc(F)c(F)c1)N1CCOC(CCN2CCC(c3ccccc3)CC2)(c2ccc(Cl)c(Cl)c2)C1` (stereo not drawn), 2%. As for `COc1ccc(-c2nc(NC(=O)CS(=O)(=O)c3ccc(C)cc3)sc2C)cc1`, the inhibition is 2%. In the case of `COc1ccc(-c2ccccc2OCCCNc2nc(NCCc3ccc(O)cc3)nc(N3CCNCC3)n2)cc1` it was -1%; in that of `CC(O)C1CCCCN1C(=O)c1ccc(-c2cccc(-c3nc4ccc(F)cc4[nH]3)c2)cc1` (stereo not drawn), -6%; in that of `CCN(CC)CCCC(C)Nc1c(-c2ccc(Br)cc2)cnc2ccccc12` (stereo not drawn), -1%. The result for `NCc1cccc(-c2cccc(CNC3CCN(Cc4ccccc4)CC3)c2)c1` reads 2%. The result for `NS(=O)(=O)c1ccc(CNc2ccc3ncc(-c4ccc(Cl)cc4)n3n2)cc1` reads -4%. `CCN(CC)CCCN(CCCN(CC)CC)c1cc(C)nc(Nc2ccc(Cl)cc2)n1`: the inhibition was 2%.

With `COc1cc2nc(N3CCC(CNCc4ccc(-c5ccc(C(F)(F)F)cc5)cc4)CC3)nc(N)c2cc1OC`, the inhibition was -4%. Consider `CCCCCn1c(Sc2ccc(C#N)c([N+](=O)[O-])c2)nnc1-c1cc(OC)cc(OC)c1`, for which the inhibition was 1%. The result for `Cc1cccc2[nH]c(-c3cccc(-c4ccc(NC(=O)C(C)(C)c5ccccn5)cc4)c3)nc12` reads -1%. As to `O=C(Cc1ccsc1)NCC(c1ccccc1Cl)c1c[nH]c2ccccc12` (stereo not drawn), the inhibition is -1%. As for `O=C(c1cc(C(=O)Nc2ccccc2)c(=O)n(-c2ccccc2)c1)c1cc(Cl)ccc1O`, the inhibition was -1%. On to `Cc1ccc2nc(-c3ccccc3)cc(NN=Cc3cccnc3)c2c1`, for which the inhibition is 1%. In the case of `Cc1[nH]c(C)c(-c2ccc(OCc3cccc(C(F)(F)F)c3)nc2)c(=O)c1Br` it was -2%. For `COc1cc2nc(C)nc(Nc3ccc4c(ccn4Cc4ccccc4)c3)c2cc1OC`, the inhibition was -7%. In the case of `O=C(c1ccc(F)cc1)N1CCOC(CCN2CCC(c3ccccc3)CC2)(c2ccc(Cl)c(Cl)c2)C1` (stereo not drawn) it was -6%.
